Compounds with a hit are over-represented: about 3.5% of the library has one in this group of screens.
TbPYK inhibitor: qHTS of Trypanosoma Brucei Inhibitors; 410,000 tested, 0.12% active; AID 624173, 2012; TbPYK enzyme, Kinase-Glo Plus ATP luminescence, 45 min; pyruvate kinase (Trypanosoma brucei), Q57TT1; Potency, µM (series often up to 76.8 µM), inactives show top-dose activity, negative = inhibition, actives largely listed as inhibitors; also: % is scaled to controls: 0 for no effect and ±100 for the full control effect; nearly all actives have a fitted effect of over 50% in size
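Enzyme and substrate buffer are dispensed first and compound is pin-transferred. ADP at 130 uM final then starts the reaction, which runs 45 min at room temperature. Detection reagent is added for 10 min before luminescence is imaged.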
Giardia FBPA inh: qHTS Assay for Inhibitors of Fructose-1,6-bisphosphate Aldolase from Giardia Lamblia; Potency, µM (top dose mostly 59.6 µM), for inactives: at the highest dose activity, negative = inhibition, hits mostly inhibitors; AID 2451, 2010; 290,000 tested, 0.71% active; purified Giardia FBPA; A8B2U2; also: % is scaled to controls: 0 for no effect and ±100 for the full control effect; nearly all actives have a fitted effect of over 55% in size
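Giardia FBPA (40 nM reagent) was preincubated 10 min at RT with compound (up to 57.5 uM final), then substrate plus GAPDH/TPI/NAD/arsenate coupling system with diaphorase/resazurin was added; resorufin fluorescence (525/598 nm) was read after 20 min.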
NS1 inh: qHTS Assay for Inhibitors of Influenza NS1 Protein Function | Potency, µM (highest dose often 46.1 µM), without a hit: at the top dose activity, positive = more growth | 270,000 tested, 0.4% active | AID 2326, 2010; calls by dose curve; also: actives are rising curves; nearly all actives have a fitted effect of over 50% in size
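In this qHTS, NS1 from influenza A is expressed in budding yeast, where it slows growth. Cells are switched from glucose to 2% galactose medium (pH 6.0, -URA), treated with compound, and growth recovery is read at OD600.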
Sm TGR block: qHTS Assay for the Inhibitors of Schistosoma Mansoni Peroxiredoxins. Schistosoma mansoni thioredoxin glutathione reductase (TGR), Q962Y6. purified TGR, DTNB reduction, TNB absorbance 405 nm. Potency, µM (top dose mostly 114 µM), without a hit: top-dose activity change, negative = inhibition, hits mostly inhibitors. 360,000 tested, 3% active. AID 485364, 2010; also: % is scaled to controls: 0 for no effect and ±100 for the full control effect; nearly all actives have a fitted effect of over 60% in size
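First, TGR (20 nM dispensed) and NADPH were mixed with compound. Second, a 15 min room-temperature incubation followed. Third, further NADPH and then DTNB were added to start the reaction. Finally, TNB absorbance was monitored kinetically.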
LmPK inhibitor: qHTS Assay for Inhibitors of Leishmania Mexicana Pyruvate Kinase (LmPK); Q27686; purified LmPK, Kinase-Glo ATP luminescence, 1 h; Potency, µM (titrated, usually from 57.5 µM), for the others: top-dose activity change, negative = inhibition, actives largely listed as inhibitors; 290,000 tested, 0.37% active; also: % is scaled to controls: 0 for no effect and ±100 for the full control effect
Target sequence (Q27686 whole entry, looked up): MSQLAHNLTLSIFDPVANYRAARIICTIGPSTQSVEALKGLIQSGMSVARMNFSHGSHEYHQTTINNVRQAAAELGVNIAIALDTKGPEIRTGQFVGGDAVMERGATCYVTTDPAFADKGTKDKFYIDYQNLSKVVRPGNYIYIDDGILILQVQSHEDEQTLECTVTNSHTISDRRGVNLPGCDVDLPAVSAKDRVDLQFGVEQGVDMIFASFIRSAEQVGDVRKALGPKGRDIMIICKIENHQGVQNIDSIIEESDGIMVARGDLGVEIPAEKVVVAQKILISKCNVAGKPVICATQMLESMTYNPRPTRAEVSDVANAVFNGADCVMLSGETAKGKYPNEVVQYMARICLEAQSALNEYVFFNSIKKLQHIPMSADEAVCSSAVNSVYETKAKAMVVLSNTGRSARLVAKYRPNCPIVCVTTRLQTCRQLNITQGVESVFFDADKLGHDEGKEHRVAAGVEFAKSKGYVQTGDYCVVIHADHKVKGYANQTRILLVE
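Purified LmPK (0.1 nM) converted ADP (0.1 mM) to ATP with PEP (0.5 mM) in imidazole buffer pH 7.2 with KCl and MgCl2, 1 h at room temperature. ATP was read by Kinase-Glo luminescence; data normalized to uninhibited and no-enzyme controls.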
RE007 growth inh: qHTS Assay for Inhibitors of the HIV-1 protein Vpr | S. pombe RE007 Vpr strain, BacTiter-Glo ATP luminescence, 24 h | Potency, µM (doses to about 92.2 µM), for the others: top-dose activity change, negative = less growth, hits mostly inhibitors | 360,000 tested, 0.21% active | AID 651644, 2012; active = well fitted falling curve with a large enough effect; inconclusive = small, poorly fitted or top-dose-only effect; inactive = no such curve, though single readings can be large or run the other way; also: % is scaled to controls: 0 for no effect and ±100 for the full control effect; nearly all actives have a fitted effect of over 50% in size
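Fission yeast strain RE007, carrying one chromosomally integrated HIV-1 vpr copy, was seeded at OD 0.01 in PMG+AL medium with 23 nL pinned compound. After 24 h at 30 °C and 99% humidity, viability was read by BacTiter-Glo luminescence.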
Numbers without * were called inactive; ? = inconclusive; · = no result given; [ ] = dose if it differs, or a comment. Unless noted, calls follow the shape of the dose curve; as a rule, active = well fitted curve in the direction sought with a large enough effect; inconclusive = small, poorly fitted or top-dose-only effect, or another doubt; inactive = no such curve, though single readings can be large; an effect the other way counts as inactive or inconclusive. Potency is read from the fitted curve at half-maximal effect.

SMILES | TbPYK inhibitor | Giardia FBPA inh | NS1 inh | Sm TGR block | LmPK inhibitor | RE007 growth inh
CNC(=O)Oc1ccc2c(c1)[C@]1(C)CCN(C)C1N2C (stereo partly drawn) | -6.0% | · | · | -3.1% | · | 11.2%
CCOC(=O)CSc1nc2sc3c(c2c(=O)n1Cc1ccccc1)CC(C(C)C)OC3 (stereo not drawn) | 5.4% | · | · | 0.6% | · | ·
Cc1ccc(NC(=O)CSc2nc(-c3ccco3)cc(C(F)(F)F)n2)cc1 | 7.8% | · | · | -4.2% | · | ·
O=C(CSc1cn(CCNC(=O)c2ccccc2F)c2ccccc12)Nc1ccc(F)cc1 | -1.7% | · | · | -4.0% | · | ·
COc1ccc(C(O)(CCN2CCCCC2)C2CCCCC2)cc1 (stereo not drawn) | -0.7% | -2.2% | 0.0% | 1.41µM* | 0.0% | -31.7%
Cc1cccc(N2C(=O)/C(=C/c3ccc(CN(CCC#N)S(C)(=O)=O)o3)C(=O)NC2=S)c1 | ? | ? | 9.6% | 8.91µM* | 21.7% | -20.8%
O=c1cc(CN2CCN(Cc3ccccc3)CC2)c2cc3c(cc2o1)CCC3 | 2.2% | 3.4% | -2.5% | 35.5µM* | 8.3% | -12.4%
O=C(O)CN1C(=O)/C(=C\c2cccc(OCc3ccccc3)c2)SC1=S | -7.6% | 27.9% | -28.4% | 0.501µM* | 3.9% | 14.3%
CCCCn1c(N)c(N(CCOC)C(=O)c2ccc(-n3c(C)ccc3C)cc2)c(=O)[nH]c1=O | -5.3% | · | · | 39.8µM* | · | 1.4%
CCOc1cc(-c2nnc(SCC(=O)NCCCOC)nc2-c2ccc(OC)c(OCC)c2)ccc1OC | -3.6% | · | · | -5.5% | · | ·
CC(NC(=O)NC(N)=O)(C(F)(F)F)C(F)(F)F | -0.1% | 0.2% | 4.1% | 6.5% | 5.1% | -5.1%
Cc1cccc(C)c1NC(=O)CNC(=O)CNC(=O)Cc1cccc2ccccc12 | 3.6% | · | · | 6.31µM* | · | -11.0%
Oc1ccccc1-c1cc(C(F)(F)C(F)F)nc(-c2ccccc2)n1 | 0.4% | -2.3% | -5.3% | 89.1µM* | 4.8% | 7.8%
CCCCCC(O)(CCN1CCCCC1)c1ccc(OCC)cc1 (stereo not drawn) | -19.0% | 4.6% | · | 1µM* | -0.4% | -13.2%
Cc1cc(C(=O)N2CCN(c3cccc(Cl)c3)CC2)c2c(C)nn(-c3ccccc3Cl)c2n1 | -6.8% | · | · | 11.4% | · | ·
O=[N+]([O-])c1ccc2c(c1)N([O-])C1(CCCCC1)[N+]2=O | ? | 7.92µM* | 10.8% | 2.82µM* | -28.2% | 5.3%
Cc1cc2[nH]c(=O)c(=O)[nH]c2cc1S(=O)(=O)NCc1ccc(F)cc1 | 0.3% | · | · | -0.4% | · | ·
O=C(CCSCCC(=O)N1CCCC1)N1CCCC1 | 3.2% | 5.8% | -17.4%[9.22 µM] | 39.8µM* | 0.4% | -25.6%
Cc1ccc(-c2nc3c(c(=O)c4ccccc4n3C)c(=O)n2Cc2ccco2)cc1 | 28.0% | -8.2% | 6.7% | 31.6µM* | 5.0% | -12.0%
Cc1sc(NC(=O)c2ccco2)c(C(c2cccnc2)N2CCCC2)c1C (stereo not drawn) | -13.0% | 0.4% | -20.6% | ? | -1.6% | 5.3%
COc1ccc(N(CC(=O)Nc2ccc(C)c(C)c2)S(=O)(=O)c2ccc(C)cc2)cc1OC | 0.4% | · | · | -1.8% | · | ·
COc1ccc(/C=N/n2c(-c3cccs3)n[nH]c2=S)cc1 | 1.26µM* | 4.3% | -47.3% | ? | -21.6% | -6.2%
COc1cccc(NC(=O)/C=C/c2ccco2)c1 | -15.7% | -22.9% | · | 10µM* | 15.8µM* | ?
CC(NC(=O)C1CCN(S(=O)(=O)c2ccc3c(c2)oc(=O)n3C)CC1)c1ccccc1 (stereo not drawn) | -4.2% | · | · | -9.4% | · | ·

Compound activity as filed in PubChem BioAssay.
